# SMN2 splice enh: enhancers of SMN2 splice variant expression | Potency, µM (top dose mostly 46.1 µM), for inactives: top-dose activity change, positive = activation, actives largely listed as activators | 210,000 tested, 2.8% active | HEK293 SMN2-luciferase splicing reporter, luminescence, 30-36 h | AID 1458; note: % of control where 0% means no effect; nearly all actives have a fitted effect of over 55% in size
#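 HEK293 cells carry an SMN2 minigene-luciferase reporter in which exon 7 inclusion puts luciferase in frame. Cells were seeded at 2000 cells/well, attached for 10-12 hours, then exposed to compounds for 30-36 hours at 37C before ONE-Glo luminescence.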
# Rab9 promoter act: activates the Rab9 promoter; Huh7 Rab9 promoter-luciferase reporter, luminescence, 24 h; Potency, µM (top dose mostly 9.22 µM), for inactives: at the top dose activation, negative = inhibition, actives largely listed as activators; 320,000 tested, 2.8% active; note: % of control where 0% means no effect; nearly all actives have a fitted effect of over 60% in size
#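 Luminescence read-out: Huh7 cells stably expressing Rab9-luciferase, treated 24 h with compound at 37 °C, then lysed with luciferase reagent for 10 min at ambient before reading.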
# NPC1 promoter act: NPC1 promoter activation; Potency, µM (doses to about 9.22 µM), without a hit: top-dose activation, most hits filed as activators; 320,000 tested, 2.4% active; Huh7 NPC1 promoter luciferase reporter, 24 h; note: % of control where 0% means no effect; nearly all actives have a fitted effect of over 60% in size
#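 Huh7 reporter cells (NPC1 promoter driving luciferase) are dosed with compound for 24 h at 37 °C, 5% CO2; luciferase detection reagent is then added and luminescence measured after 10 min at ambient temperature.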
# FLuc modulator: firefly luciferase modulation, counter-screen for miR-21 project; P08659; purified FLuc, Km substrates, luminescence inhibition; Potency, µM (top dose mostly 57.5 µM), for inactives: top-dose activity change, negative = inhibition, usual class: inhibitors; 360,000 tested, 6.9% active; AID 588342;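 note: plate controls were vehicle for no effect and reference inhibitor for full effect; nearly all actives have a fitted effect of over 55% in size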
# Target sequence (P08659 whole entry, looked up): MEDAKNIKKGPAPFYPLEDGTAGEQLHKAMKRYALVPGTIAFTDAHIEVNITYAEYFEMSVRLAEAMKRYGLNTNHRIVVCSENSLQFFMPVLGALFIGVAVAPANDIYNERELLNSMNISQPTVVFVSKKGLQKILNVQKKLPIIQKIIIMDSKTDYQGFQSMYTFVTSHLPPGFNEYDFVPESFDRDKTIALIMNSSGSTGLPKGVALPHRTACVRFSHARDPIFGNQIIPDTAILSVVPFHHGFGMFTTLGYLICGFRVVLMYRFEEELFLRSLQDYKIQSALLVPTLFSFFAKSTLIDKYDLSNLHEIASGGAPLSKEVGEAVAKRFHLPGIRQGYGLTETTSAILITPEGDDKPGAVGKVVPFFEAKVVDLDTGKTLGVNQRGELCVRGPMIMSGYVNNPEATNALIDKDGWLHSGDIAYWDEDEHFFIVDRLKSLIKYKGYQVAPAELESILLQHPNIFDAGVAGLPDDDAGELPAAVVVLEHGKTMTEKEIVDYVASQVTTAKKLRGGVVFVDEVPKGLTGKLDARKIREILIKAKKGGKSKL
#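 Biochemical qHTS of compounds, final roughly 60 µM downward over six points, against 10 nM purified firefly luciferase using Km concentrations of substrates (10 uM D-luciferin, 10 uM ATP) in Tris acetate pH 7.5 buffer; luminescence output.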
# ELG1 genotoxic: genotoxicity induction in ELG1-luciferase HEK293T cells; HEK293T ELG1-luciferase reporter, luminescence, 16 h; Potency, µM (titrated, usually from 46 µM), without a hit: at the highest dose activity change, positive = activation, usual class: activators; 330,000 tested, 1.3% active; AID 504466; note: % of control where 0% means no effect; nearly all actives have a fitted effect of over 60% in size
#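 HEK293T cells expressing luciferase-tagged ELG1 were treated with compound or DMSO for 16 hr at 37°C. Luciferase activity was then read after 30 min with ONE-Glo at room temperature; rising signal flags genetic stress.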
# * = called active by the depositor; ? = inconclusive; . = no result given; [ ] = remark or other dose. This is a sample that favours compounds with a hit; in the whole collection about 7.4% have one here. Calls come from the whole dose curve; as a rule, active = well fitted curve in the direction sought with a large enough effect; inconclusive = small, poorly fitted or top-dose-only effect, or another doubt; inactive = no such curve, though single readings can be large; an effect the other way counts as inactive or inconclusive. Potency is the fitted concentration of half-maximal effect.
SMILES,SMN2 splice enh,Rab9 promoter act,NPC1 promoter act,FLuc modulator,ELG1 genotoxic
CC(C)(C)c1ccc(OC(=O)c2ccc3nsnc3c2)cc1,-37%,-7%,1%,7.6µM*,3%
CCOc1ccccc1N(CC)C(=O)Cn1ncc2c1-c1ccccc1OC2,-17%,.,.,-5%,.
Cc1cccc(/C=N/NC(=O)C[n+]2ccccc2)c1,.,1%,-2%,3%,1%
Clc1ccc(N=NN2CCOCC2)cc1,.,21%,18%,17µM*,?
O=C(NNC(=O)c1nc2ccccc2[nH]1)OCc1ccccc1,.,.,.,.,-1%
Cc1ccn2cc(CC(=O)O)nc2c1,.,3%,-4%,3%,1%
COCC(C)NC(=O)c1cc(-c2ccc(O)cc2)on1 (configuration not stated),9%,25%,27%,-20%,?
Cc1cccc(C)c1OCC(=O)NNC(=S)NC(=O)C1CC1,.,0%,1%,0%,?
O=C(N/N=C/c1ccc(F)c(F)c1)c1cc2c(s1)-c1ccccc1CC2,11%,-1%,0%,1%,8%
Cc1cnc(C(=O)Nc2ccccc2F)cn1,?,18%[1.84 µM],3.5µM*,24µM*,16µM*
O=C(NC(CSSCC(NC(=O)c1ccccc1)C(=O)O)C(=O)O)c1ccccc1 (configuration not stated),.,1%,-5%,-7%,2%
Cc1ccc(NC(=O)CN2C(=O)c3ccccc3Sc3ncccc32)c(C)c1,.,.,.,-7%,.
Nc1nc(Nc2ccccc2F)sc1C(=O)c1ccc(Cl)cc1,14µM*,.,.,15µM*,.
CCCS(=O)(=O)N1CCc2ccc(NC(=O)c3ccccc3Cl)cc2C1,.,0%,2%,17µM*,-3%
COc1cc(C(=O)Nc2ccc(N(C)C)cc2)cc(OC)c1OC,.,24%,4%,3µM*,?
O=C(NC1CCC(O)CC1)c1cccnc1Sc1ccccc1Cl (configuration not stated),.,0%,0%,5%,2%
COCCCNC(=S)NNC(=O)c1ccc2c(c1)OCO2,-2%,13%,28%,0%,1%
Cc1[nH]c2ccccc2c1/C=N/NC(=O)c1cc(-c2ccccc2)n[nH]1,.,-3%,-12%,24µM*,-11%
O=C(Nc1ccccc1)c1cccnc1N1CCCC1,-10%,-4%,5%,0%,1%
CC1CCN(c2csc3ccc(F)cc3c2=O)CC1,.,.,.,6µM*,.
CCCn1cnc2cc(NCc3ccc(Br)cc3)ccc21,.,3.5µM*,?,11µM*,?
O=C(N/N=C/c1ccncc1)c1cc2c(ccc3ccccc32)o1,-10%,4%,0%,?,3%
COc1ccc(C)cc1S(=O)(=O)N1c2ccc(C)cc2C2CN(C)CCC21 (configuration not stated),.,-5%,-3%,1%,0%
COc1cc(C(=O)Nc2ccc(C)c(S(=O)(=O)N(C)C)c2)ccc1OCC(=O)N1CCOCC1,.,29%,13%,3µM*,3%
COc1cccc(-c2csc(NC(C)=O)n2)c1,28µM*,4µM*,4µM*,15µM*,10µM*
SMILES,SMN2 splice enh,Rab9 promoter act,NPC1 promoter act,FLuc modulator,ELG1 genotoxic
COC(=O)c1cc(C(=O)N2CCN(c3cccc(C)c3C)CC2)cc([N+](=O)[O-])c1,-22%,-21%,-32%,2%,-7%
COc1cccc(NC(=O)CC(=O)c2ccc([N+](=O)[O-])cc2)c1,.,3%[1.84 µM],?,2.1µM*,8%
O=C(COc1ccc2ccccc2c1)NCCNC(=O)COc1ccc2ccccc2c1,-1%,-1%,-1%,10%,-8%
COc1ccc(CCC(=O)Nc2ccc(-c3noc(-c4ccc(OC)c(OC)c4)n3)cc2)cc1,11µM*,?,?,0%,?
CSCCC(=O)N1CCC(n2nccc2NC(=O)c2ccc3c(c2)OCO3)CC1,.,4µM*,2.8µM*,12µM*,?
O=C(Nc1nc2ccsc2c(=O)s1)c1ccc(F)cc1,.,0.28µM*,0.4µM*,0.54µM*,?
C/C(=N\NC(=O)c1cc2ccccc2cc1O)c1cc2ccccc2o1,.,11%,20%,15µM*,-11%
CCCn1c(N)c(C(=O)CSc2nc(C)nc3sc(C)c(C)c23)c(=O)[nH]c1=O,.,-2%,-8%,6%,21%
CCCCC(=O)Nc1nnc(SCC(=O)Nc2ccc(OC)cc2)s1,.,0%,-7%,1%,?
CC1CN(C(=O)c2ccc(Br)c(S(=O)(=O)N3CCOCC3)c2)CC(C)O1 (configuration not stated),.,1%,-10%,0%,0%
CN(C)c1ccc(/C=C/C(=O)c2c(O)c3ccccc3oc2=O)cc1,.,?,24%,21µM*,10%
COc1ccc(C(=O)/C(=C/c2cccs2)c2nc3ccccc3o2)cc1,-72%,3.5µM*,4µM*,-12%,?
CC(=O)N1N=C(c2ccc(C)cc2)CC1c1ccc2c(c1)OCO2 (configuration not stated),.,?,2.8µM*,15µM*,?
CC(=O)n1nc(-c2ccco2)nc1SCc1ccccc1,28%,12%,13%,?,15%
Cc1ccc(SCC(=O)Nc2nccs2)cc1,10%,?,?,?,?
CCN1C(=O)CC(N2CCN(c3ccc(C(=O)c4ccccc4)cc3)CC2)C1=O (configuration not stated),-14%,.,.,19µM*,.
Brc1ccc(C2=Nc3cccc4cccc(c34)N2)o1,1%,21%,20%,12µM*,3%
O=C(Nc1ccccc1F)c1ccc(CSc2ncccn2)cc1,?,3.5µM*,3.5µM*,?,?
COc1ccccc1C(=O)CN1C(=O)NC2(CCc3ccccc32)C1=O (configuration not stated),.,0%,0%,0%,0%
